# This is part of a sample that, as a whole, favours compounds with a hit. Of some 79,000 tested, about 15% had one in any assay. Unmarked numbers belong to inactive results. Calls of active or inactive are those of the source. Rule as the data show it: active = growth inhibition above about 70%; inactive = the rest.
# Experiments:
# [1] = NCI Yeast Anticancer Drug Screen. Data for the rad50 strain (AID 155);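 also: 0% = growth of vehicle-only cultures of the same strain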; conditions: S. cerevisiae rad50 strain growth inhibition; at 50.0 µM; stronger effect = higher value
# In short: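 Genetically altered yeast (DNA repair pathway); compound treatment; growth inhibition vs vehicle ctrl.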
# [2] = NCI Yeast Anticancer Drug Screen. Data for the mec2-1 strain (AID 157); conditions: S. cerevisiae mec2-1 strain, at 50.0 µM, stronger effect = higher value
# In short: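 Yeast mec2-1 mutant treated with compound. Readout: growth inhibition vs vehicle controls.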
# [3] = NCI Yeast Anticancer Drug Screen. Data for the sgs1 mgt1 strain (AID 161);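 also: 0% = growth of cultures given vehicle only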; conditions: S. cerevisiae sgs1 mgt1 strain, at 50.0 µM, stronger effect = higher value
# In short: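 Genetically altered yeast, compound exposure, growth inhibition relative to vehicle.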
# [4] = NCI Yeast Anticancer Drug Screen. Data for the cln2 rad14 strain (AID 165);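 also: 0% = growth equal to vehicle treated cultures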; conditions: S. cerevisiae cln2 rad14 strain, at 50.0 µM, stronger effect = higher value
# In short: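 cln2 rad14 yeast strain; compound exposure; growth inhibition read vs vehicle controls.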
# [5] = NCI Yeast Anticancer Drug Screen. Data for the bub3 strain (AID 167); conditions: S. cerevisiae bub3 mutant strain, at 50.0 µM, stronger effect = higher value
# In short: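 Yeast carrying a defined mutation is treated with each compound, and growth is compared with that of vehicle-exposed cells to give inhibition.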
# [6] = NCI Yeast Anticancer Drug Screen. Data for the mlh1 rad18 strain (AID 175); conditions: S. cerevisiae mlh1 rad18 strain growth inhibition; at 50.0 µM; stronger effect = higher value
# In short: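 Yeast w/ defined DNA-repair lesions; compound exposure; growth vs vehicle controls → % inhibition.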
SMILES,growth inhibition [1],growth inhibition [2],growth inhibition [3],growth inhibition [4],growth inhibition [5],growth inhibition [6]
Cc1nc(Cl)c(C)c(Cl)n1,13.4%,-28.6%,1.4%,5.2%,-5%,15.9%
Cn1c(=O)c2[nH]c(SC3CCCCC3)nc2n(C)c1=O,19.2%,11.4%,18.6%,11.3%,35.8%,8.9%
CC1=C(C(=O)NNC(=O)c2ccccc2)CC(C(=O)NNC(=O)c2ccccc2)=C(C)N1,-24.3%,14.5%,1.85%,-34.6%,-13.2%,-28.6%
NC(=O)CCn1ccc2ccccc21,0.5%,-5.8%,0%,-1.25%,5%,-0.85%
CC(C)NC1(N(C)C)N=C(N(C)C)N=C(N(C)C)O1 (centres undefined),-3.65%,-2.7%,2.75%,27%,9.5%,-1.25%
O=C(NC1CC12c1ccccc1-c1ccccc12)Oc1ccc2ccccc2c1 (centres undefined),68.4%,18.8%,60.9%,45.8%,55.2%,57.4%
CCOC(=O)C(C(=O)OCC)(C(=O)C(F)(F)C(F)(F)C(F)(F)C(F)(F)C(=O)C(C(=O)OCC)(C(=O)OCC)c1ccccc1)c1ccccc1,3.75%,0%,-3.7%,-10.6%,7.75%,11.1%
CCCCCCCCCCCCCC(=O)OCCCC,-25.6%,-54.4%,-59.1%,-143%,-52%,-7.35%
CN(C)CCCSc1nc2ccccc2[nH]1,-7.85%,-13.8%,-20.6%,0.75%,7.1%,-6.6%
CC(C(OC(=O)C1c2ccccc2-c2ccccc21)c1ccccc1)N(C)C (centres undefined),99.5% (active),75.8% (active),99.5% (active),91.4% (active),99.4% (active),99.2% (active)
COc1ccc(-c2c(C#N)c(N)nc(C)c2-c2ccccc2)cc1,-26.4%,-10.8%,-6.85%,-24.6%,-5.65%,16.9%
Cc1ccc(C(=O)OC(C)C)cc1N=NN(C)C,32.4%,-11.4%,11.1%,27.1%,6.45%,-15.9%
CN(C)Cn1c2ccccc2c2ccccc21,-2.05%,-1.1%,3.9%,0.1%,-0.8%,-12.4%
CCN(CC)CCCS/C(N)=N\S(=O)(=O)c1ccc(N)cc1,-6.35%,-41%,-20.2%,-7.8%,-0.5%,-16.6%
Clc1cc2nn(C3CCCCO3)nc2cc1Cl (centres undefined),0.65%,-12.8%,-18.4%,-15.9%,16.9%,-44.8%
CN(C)c1ccc2c(c1)c1cc(N(C)C)ccc1n2Cc1ccccc1,-2.05%,-19.6%,12.2%,-30.4%,1.95%,-10.2%
CO[Si](C)(C)OC,-6.65%,-32%,-7.15%,0.3%,-6.15%,-13.9%
CC(C)C(Br)C(=O)N1CCOCC1 (centres undefined),-0.4%,-17.9%,-5.2%,-20.6%,-9.6%,-5.15%
CC1=C2C(=CC(C)(CO)C2O)C(O)C(C)(O)C12CC2 (centres undefined),21.1%,-5.15%,-17.1%,1.95%,-13.9%,-29.8%

# From PubChem BioAssay (NCI)
